PubChem BioAssay AID2451 (National Center for Advancing Translational Sciences (NCATS), 2010)
Out of some 290,000 compounds screened, about 2,100 (0.72%) were called active. Entries that show only a call come without a potency. Another 4% or so got no clear call; they are omitted. Calls come from the whole dose curve; as a rule, active = well fitted inhibition curve with a large enough effect; inconclusive = small, poorly fitted or top-dose-only effect, or effect the other way; inactive = flat fitted curve, though single readings scatter. The sample as a whole holds a higher share of actives than the screen did.

biological target: Fructose-bisphosphate aldolase (Giardia intestinalis (strain ATCC 50803 / WB clone C6)) (UniProt A8B2U2); assay: qHTS Assay for Inhibitors of Fructose-1,6-bisphosphate Aldolase from Giardia Lamblia; settings: purified Giardia FBPA; series mostly up to 59.6 µM; note: nearly all actives have a fitted effect of over 55% in size
Sequence (A8B2U2 whole entry, looked up): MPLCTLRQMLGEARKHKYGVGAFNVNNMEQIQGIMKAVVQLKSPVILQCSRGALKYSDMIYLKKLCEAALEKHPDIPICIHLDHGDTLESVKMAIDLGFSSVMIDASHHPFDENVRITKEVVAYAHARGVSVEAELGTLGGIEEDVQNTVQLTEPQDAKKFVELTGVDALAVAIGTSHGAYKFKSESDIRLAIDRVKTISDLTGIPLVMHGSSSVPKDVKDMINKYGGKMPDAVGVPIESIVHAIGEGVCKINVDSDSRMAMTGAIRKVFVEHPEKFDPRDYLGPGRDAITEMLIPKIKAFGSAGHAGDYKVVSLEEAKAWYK
Source text: Assay Provider: Osnat Herzberg, University of Maryland
The objective of this project is to obtain compounds that inhibit Giardia lamblia growth. G. lamblia is a human pathogen which afflicts impoverished nations; it is the most common cause of outbreaks of diarrhea in the United States. During the course of our study of potential drug targets in Giardia, we have identified the Class II (Zn2+ functions in electrophilic catalysis) fructose-1,6-bisphosphate aldolase (FBPA) as an excellent candidate for drug targeting. FBPA is a key glycolytic pathway enzyme, essential for G. lamblia survival. The human FBPA belongs to the Class I aldolases, which have a different substrate binding site structure and a radically different catalytic mechanism (employing a lysine-Schiff base intermediate). Therefore, affinity-based or mechanism-based inhibitors of the Giardia FBPA are expected not to interfere with the catalytic function of the human FBPA.
A glyceraldehyde-3-phosphate dehydrogenase/triose phosphate isomerase/NAD/arsenate coupled assay was adapted to the 1536-well HTP format for use in the primary screen. This was done by coupling it to a diaphorase/resazurin/resorufin reaction that can be monitored by fluorescence (excitation, 544 nm; emission, 590 nm). Compounds identified in this screen will be further evaluated by coupling the glycerol-3-phosphate/triose phosphate isomerase/NADH assay to a phenazine methosulfate/tetranitroblue tetrazolium color reaction. False positives due to the dehydrogenases and diaphorase inhibition will be eliminated, and selectivity assay will triage inhibitors of mammalian triose phosphate isomerase and the Class I FBPA. G. lamblia FBPA inhibitors identified by the in vitro analyses will be examined for growth inhibition of Giardia trophozoites, and for cytotoxicity in human cells.
Step,Parameter,Value,Description
1,Enzyme reagent,2 uL,40 nM FBPA
2,Compound,23 nL,3.68 nM-57.5 uM final concentration
3,Time,10 min,RT Incubation
4,Substrate/detection Reagent,2 uL,Substrate + enzyme coupling system + AmpLite Red kit
5,Time,20 min,RT Incubation
6,Detector,525 nm/598 nm (Fluorescence),ViewLux Fluorescence Read (Read 1)
1,Medium-binding black solid-bottom Kalypsys plates. FRD or Kalypsys dispenser, 2 uL of FBPA enzyme. Bottle kept at 4C.
2,Compound Library (10 mM ,1:5 dilution). Pin-transferred for a [final] range of 3.68 nM-57.5 uM.
4,FRD or Kalypsys dispenser, 2 uL of reaction mixture. Bottle kept at 4C and covered in foil to protect from light.
6,ViewLux Protocol 1194; Excitation filter wheel A (525/20 Pol; BODIPY TMR FP), Emission filter wheel B (598/25 S; BODIPY TMR FP S).
Keywords: Fructose-bisphosphate aldolase, FBPA , Giardia lamblia , Giardia, HTS, Inhibitors
Potency is the fitted concentration of half-maximal effect.

Compound | Potency
O=C1c2ccccc2C(=O)N1CCOc1ccc(F)cc1 | inactive
CC(C)(c1ccccc1)c1ccc(OCCN2CCCC2)cc1 | 22.4 µM (active)
O=C(Nc1cccnc1Cl)c1cc(-c2ccccc2O)on1 | inactive
Cn1c(=O)[nH]c(=O)c2c1[nH]c(=S)n2Cc1ccccc1 | 8.91 µM (active)
CC(=O)N(C1=C(Cl)C(=O)c2ccccc2C1=O)c1ccc(C(=O)O)cc1 | 2.24 µM (active)
Cc1ccc(S(=O)(=O)NNC(=S)NC(C)(C)C)cc1 | 11.2 µM (active)
CCOC(OCC)c1ccc(/C=C\c2nccc(N)n2)cc1 | inactive
N#Cc1ccc(C2N=C(c3ccccc3)NO2)cc1 (stereo not drawn) | inactive
O=[N+]([O-])c1ccc(N(CCO)Cc2ccccc2)c([N+](=O)[O-])c1 | inactive
COCCN(CCOC)C(=S)Nc1ccccc1Cl | inactive
CCN(CC)c1ccc([N+](=O)[O-])c2cccnc12 | inactive
O=c1o[nH]c(-c2ccccc2)c1N=Nc1c(F)cccc1Cl | inactive
Cc1ccccc1N1CCN(CCCN2C(=O)C3CCCCN3C2=O)CC1 (stereo not drawn) | inactive
O=c1[nH]c(=O)c2nc3ccccc3nc2[nH]1 | inactive
CCOC(=O)c1cc2cc3ccccc3cc2oc1=O | inactive
Cc1cnc(NC(=O)c2ccccn2)s1 | 7.92 µM (active)
COc1ccc(OC)c(Nc2nc(-c3ccc(O)c(O)c3)cs2)c1 | 8.89 µM (active)
Cc1cccc(C(=O)Nc2ccc(Oc3cnccn3)cc2)c1 | inactive
O=c1[nH]c2ccccc2n2c(-c3ccccc3)nnc12 | 0.998 µM (active)
Cc1cc(C)n2nc(C(=O)NC(C)(C)C)nc2n1 | inactive
CN(Cc1ccccc1)C(=O)CSc1nc2ccccc2[nH]1 | inactive
Cc1ccc(-c2nc3ccccc3[nH]c2=O)cc1 | inactive
CCNc1c(NS(=O)(=O)c2ccc(C3CCCCC3)cc2)c(=O)oc2ccccc12 | inactive

Compound | Potency
COc1ccc(Cl)cc1C(=O)NNC(=O)c1nc2nc(C)cc(C)n2n1 | 17.7 µM (active)
CCN1C(=S)N[C@@H](c2cccc(C(F)(F)F)c2)C(C(=O)OC)=C1C | inactive
CC(C)c1ccc(N(C(=O)c2ccco2)C(C(=O)NC2CCCC2)c2cccnc2)cc1 (stereo not drawn) | inactive
COc1ccccc1C(C)NC(=O)Cc1ccsc1 (stereo not drawn) | inactive
Cc1ccc(NC(=S)NCCc2ccc(Cl)cc2)c(C)c1 | inactive
COC(=O)c1c(NC(=O)COc2ccc(Cl)cc2Cl)sc2c1CC(C)(C)NC2(C)C | inactive
O=C(C[n+]1cc(Br)cc2ccccc21)c1ccc(F)cc1 | inactive
CCN1CCc2c(C#N)c(NCc3ccccc3)nc(NCCO)c2C1 | 5.61 µM (active)
c1ccc(-c2ccc(OCCN3CCOCC3)cc2)cc1 | inactive
O=C(Nc1ccc(N2CCOCC2)c(Cl)c1)c1ccc(S(=O)(=O)N2CCOCC2)cc1 | inactive
O=[N+]([O-])c1ccc2nc(-c3ccccn3)[nH]c2c1 | 7.92 µM (active)
CCOc1cc(-c2cc(-c3ccc(NC(C)=O)cc3)nc(N)c2C#N)ccc1O | inactive
O=S(=O)(Nc1ccccc1Cl)c1cccc2nsnc12 | inactive
CC1CCCCN1S(=O)(=O)c1ccc(C(=O)Nc2nnc(-c3cccs3)o2)cc1 (stereo not drawn) | inactive
Cc1csc(NC(=O)CN2CCCCCC2)n1 | 22.3 µM (active)
O=[N+]([O-])c1ccc2c(c1)Nc1nc3ccccc3nc1N2 | inactive
Cc1[nH]c(C)c(S(=O)(=O)N2CCC(C)CC2)c1C(=O)N1CCCC1 | inactive
O=C(CSc1nc2ccc([N+](=O)[O-])cc2[nH]1)c1ccc(Cl)cc1 | inactive
COc1ccc(C2=NN(C(=O)c3ccccc3C(=O)O)C(c3ccccc3O)C2)cc1 (stereo not drawn) | inactive
COc1ccc(-c2cn[nH]c2-c2ccc(OC)cc2)cc1 | inactive
Cc1ccnc(NS(=O)(=O)c2ccc(NC(=O)c3ccc(S(=O)(=O)N4CCOCC4)cc3)cc2)n1 | inactive
CC(=O)c1ccc(OCCN2CCOCC2)cc1 | inactive
CC(C)(C)c1ccc(Cn2nnc3c(=O)[nH]c(C4CCCN(C(=O)c5ccco5)C4)nc32)cc1 (stereo not drawn) | inactive

Compound | Potency
O=[N+]([O-])c1cccc2ncccc12 | inactive
CC(C)(C)c1ccc(C(=O)N2CCN(CCNC(=O)C(=O)Nc3ccc(F)cc3)CC2)cc1 | inactive
O=C(NC(=S)N1CCCCC1c1cccnc1)c1ccccc1 (stereo not drawn) | inactive
COc1cccc(N(CC(=O)NCc2ccccc2)C(=O)CCC(=O)Nc2nccs2)c1 | inactive
CCCCC1(C(=O)OCC)NC(c2ccc(O)cc2)C2C(=O)N(c3ccccc3)C(=O)C21 (stereo not drawn) | inactive
CCNC(=S)N(CCN(CC)CC)Cc1cc2cc3c(cc2[nH]c1=O)OCCO3 | inactive
CCc1cccc(NC(=S)N(CCN(C)C)C2CCN(C(C)C)CC2)c1 | inactive
CCOC(=O)c1cnc2[nH]c3ccccc3n2c1=O | inactive
CSCc1nnc(NC(=O)c2ccc(S(=O)(=O)N3CCCCC3C)cc2)o1 (stereo not drawn) | inactive
COc1ccc(/C=C/C(=O)NC(=S)NN2CCCCC2c2cccnc2)cc1 (stereo not drawn) | inactive
Clc1cccc(CN2COc3c(cc(Cl)c4cccnc34)C2)c1 | 17.7 µM (active)
CCOc1ccccc1NC(=S)NC(=O)CCc1ccccc1 | inactive
Cc1ccc(NS(=O)(=O)c2ccc(-c3ccc(=O)[nH]n3)o2)c(C)c1 | inactive
C=CCNC(=S)NNC(=O)c1cc(Cl)ccc1OC | inactive
COc1ccc(OCc2cc(C(=O)NCC3(C)COC3)no2)c(Cl)c1 | inactive
O=C(Nc1ccc([N+](=O)[O-])cc1)OCCc1ccccn1 | inactive
COC(=O)[C@@H]1C[C@@]2(O)[C@H](O)[C@H](O)[C@H](O)C[C@H]2N1CC1CCCCC1 | inactive
CCc1nn(CCCC(=O)NCc2ccc(C)cc2)c(=O)c2cc3occc3n12 | inactive
Cc1noc(C)c1-c1ccc2ncnc(NCc3ccc4[nH]ccc4c3)c2c1 | inactive
COc1cc(Cl)ccc1OCc1cc(C(=O)N2CC[C@@H]3CCCC[C@H]3C2)no1 | inactive
O=C(O)Cn1c(Cc2ccccc2)nc2ccccc21 | 28.2 µM (active)
CCS(=O)(=O)C1=NSC2=NC(=O)/C(=C\c3ccc(OS(=O)(=O)c4ccccc4)cc3)C(=N)N21 | inactive
